From PubChem BioAssay (NCI)
This is part of a sample that, as a whole, favours compounds with a hit. Of some 83,000 tested, about 20% had one in any assay.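 Negative percent growth values reflect cell death: -40 means 40% of the cells present at the start died, and -100 means all died.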 A number with no mark means an inactive call. The source made the active and inactive calls. The calls were made as follows: active = growth percent below 10; inactive = the rest.

The molecules below were run on MDA-MB-468 breast (assay: NCI-60 one-dose screen, 48 h (100 = growth as untreated, 0 = no growth, -100 = all killed)). Details: 10 µM unless noted.
For CN(C)CCCC(=O)Nc1ccc(Cn2nnc3c2C(=O)c2nnn(Cc4ccc(NC(=O)CCCN(C)C)cc4)c2C3=O)cc1, the growth was -62.7% (active).
CCOC(=O)CC1CSC(N/N=C(/C)c2cccc(C(F)(F)F)c2)=N1 (stereo not given) was tested, and the growth was 104%.
With CCO/C=N/C1=C(C#N)C(c2ccc(OC)cc2)c2sc3c(CC)cccc3c2O1 (stereo not given) the growth was -21.1% (active).
In the case of CCOC(=O)c1cc(C(=O)c2cc(OC)c(OC)c(OC)c2)n2ncccc12, the growth was -11.5% (active).
Work on CC/C=C\C/C=C\C[C@H](O)C/C=C1/C(=O)C=C[C@H]1C/C=C\CCC(=O)OC yielded a growth of 28.3% [8.25 µM].
In the case of COc1cc(Cl)ccc1C, the growth was 64.9%.
Work on COc1cc(C(=O)c2cc(C(C)=O)c3cccc(C)n23)cc(OC)c1OC yielded a growth of 15.4%.
For Cc1nc2nc(N)nc(N)c2nc1C, the growth was 97.6%.
For CN(C)CCCC1(c2ccc(F)cc2)OCc2cc(-c3cncc4ccccc34)ccc21 (stereo not given), the growth was -4.62% (active).
Molecule Cc1cc(C)c(CCc2cc(C)c(C)cc2C)cc1C has a growth of 109%.
C=CC(=O)N[C@@H](Cc1ccc(-c2cc(Cl)cc(Cl)c2)cc1)[C@@H](O)[C@H](O)C(=O)O gave a growth of 101%.
Cc1cc(C)c2c(c1)N1OC(C2)C[C@H]1/C=C/c1ccccc1 (stereo not given in full) was tested, and the growth was 92.4%.
CCNC(=O)Nc1ncccc1OCc1ccc(F)cc1 showed a growth of 101%.
For Cn1cc(-c2csc(-c3ccccc3)n2)c2cccnc21, the growth was -34% [100 µM] (active).
COc1ccc(C(=O)N2c3ccccc3Sc3ccccc32)c(C(F)(F)F)c1 gave a growth of 29.7%.
With CN1CCN=C1c1ccc(NC(=O)c2ccc(C(=O)Nc3ccc(C4=NCCN4C)cc3)cc2)cc1 the growth was 81.2%.
For O=C(c1cccc(C(=O)c2ccc3c4c(cccc24)C(=O)N(c2ccccc2)C3=O)c1)c1ccc2c3c(cccc13)C(=O)N(c1ccccc1)C2=O, the growth was 91.3%.
In the case of COc1cc(/C=C/C(=O)c2ccc(C)cc2)ccc1Oc1nc(NCCO)nc(N2CCOCC2)n1, the growth was 27.2%.
Work on N/C(=N\C(N)=N\c1nc2ccccc2s1)c1ccnc(Br)c1 yielded a growth of 96.6%.
Work on Cc1ncc(C(=O)Nc2ccc(CN3CCN(C)CC3)c(C(F)(F)F)c2)cc1C#Cc1cnc(N)c2ncccc12 yielded a growth of 63.1%.
With COc1ccc(C2CC(=O)c3c(O)cc(OC4OC(COC5OC(C)C(O)C(O)C5O)C(O)C(O)C4O)cc3O2)cc1O (stereo not given) the growth was 96.9%.
With COc1ccc(-c2nc(/C=N/Nc3cc(C)nc4ccc(Br)cc34)c(C)o2)cc1 the growth was -78.9% (active).
With Cc1ccc2c(c1)nc(C)n2-c1ncnc2c1CC(C)c1cc(O)ccc1N2C (stereo not given) the growth was 10%.
CS(=O)(=O)c1ccc(NC(=O)c2ccccc2)nc1 gave a growth of 105%.
Cc1cc(C)c(OC(=O)CSc2nc3ccccc3c(=O)n2CCc2ccccc2)cc1C gave a growth of 101%.
